Measured values from PubChem BioAssay (Tox21).
Where “and” joins values, the source holds several entries; their conditions need not be identical. Equal entries are not always repeated. Results filed as inconclusive are left out. Calls of active or inactive are those of the source. Unless noted, the call rests on the fitted dose curve; in most records, active means well fitted curve in the direction sought with a large enough effect in the repeat runs; inconclusive means weak or mixed curves; inactive means no such curve, though single readings can be large; an effect the other way counts as inactive or inconclusive.

Key:
[1] = qHTS assay to identify small molecule antagonists of the androgen receptor (AR) signaling pathway using the MDA cell line in the presence of 0.5 nM R1881 - cell viability counter screen (AID 1259242); further: nearly all actives have a fitted effect of over 45% in size; further: potency means the concentration at half of the fitted maximal effect
Summary of the method: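 Cytotoxicity toward MDA-kb2 cells is measured by CellTiter-Fluor live-cell protease fluorescence after 16 hr compound exposure at 37C in the presence of 0.5 nM R1881 stimulator.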

[2] = molecular target: Estrogen receptor (Homo sapiens) (UniProt P03372); assay: qHTS assay to identify small molecule antagonists of the estrogen receptor alpha (ER-alpha) signaling pathway using the BG1 cell line in the presence of 0.1 nM 17-beta-estradiol (AID 1259244); further: nearly all actives have a fitted effect of over 50% in size; further: potency means the concentration at half of the fitted maximal effect
Summary of the method: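 After 5 days in hormone-depleted medium (charcoal-stripped serum, no phenol red), VM7Luc4E2 cells were seeded, incubated 24 h, then co-treated with compound and 0.1 nM (final) estradiol for 22 h before luminescence detection.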

[3] = qHTS assay to identify small molecule HDAC inhibitors (AID 1259364); further: top concentration of the series differs between compounds; nearly all actives have a fitted effect of over 45% in size
Summary of the method: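 Homogeneous cell-based luminescent assay of endogenous class I/II HDAC activity; HCT-116 cells, 2 h compound exposure, 30 min HDAC-Glo development at RT.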

[4] = qHTS assay to identify small molecule HDAC inhibitors - cell viability counter screen (AID 1259365); further: series mostly up to about 92 µM; nearly all actives have a fitted effect of over 50% in size
Summary of the method: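 Cytotoxicity was gauged in wild-type HCT-116 cells after a brief 2hr treatment with DMSO-dissolved compounds at 37C and 5% CO2, using CellTiter-Glo luminescence developed for 30min at room temperature.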

[5] = qHTS assay to identify small molecule agonists of the sonic hedgehog signaling (Shh) pathway - cell viability counter screen (AID 1259366); further: nearly all actives have a fitted effect of over 50% in size; further: potency means the concentration at half of the fitted maximal effect
Summary of the method: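 Stable Gli1-Luc NIH/3T3 clone, 2,000 cells/well. Compound exposure 24hr at 37C. Read-out: CellTiter-Fluor fluorescence.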

[6] = qHTS assay to identify small molecule antagonists of the sonic hedgehog signaling (Shh) pathway - cell viability counter screen (AID 1259367); further: nearly all actives have a fitted effect of over 55% in size; further: potency means the concentration at half of the fitted maximal effect
Summary of the method: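 Seed 3T3 Gli1-Luc cells at 2,000 per well; incubate 4 hr; add compound in DMSO, then conditioned medium; incubate at 37C with 5% CO2; add CellTiter-Fluor after 23 hr; read fluorescence 1 hr later.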

[7] = qHTS assay to identify small molecule agonists of the sonic hedgehog signaling (Shh) pathway (AID 1259368; calls by dose curve;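 further: NIH/3T3-derived 3T3Gli1-Luc cells carrying a stable Gli1-driven firefly luciferase reporter; series mostly up to about 92 µM; nearly all actives have a fitted effect of over 15% in size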)
Summary of the method: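 Steps: seed 3T3 Gli1-Luc cells, incubate 4 hr at 37 C, pin-transfer compounds in DMSO alongside a positive control, incubate 24 hr, add luciferase detection reagent, wait 30 min at room temperature, read luminescence.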

[8] = qHTS assay to identify small molecule antagonists of the sonic hedgehog signaling (Shh) pathway (AID 1259369; calls by dose curve; further: nearly all actives have a fitted effect of over 45% in size; further: potency means the concentration at half of the fitted maximal effect)
Summary of the method: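 Inhibition of Shh signalling is measured as reduced Gli1-response-element firefly luciferase output in an NIH/3T3-derived stable reporter clone stimulated with conditioned medium for 24hr.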

[9] = molecular target: Androgen receptor (Homo sapiens) (UniProt P10275); assay: qHTS assay to identify small molecule antagonists of the androgen receptor (AR) signaling pathway using the MDA cell line in the presence of 0.5 nM R1881 (AID 1259243); further: nearly all actives have a fitted effect of over 50% in size; further: potency means the concentration at half of the fitted maximal effect
Summary of the method: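 Steps: seed MDA-kb2 cells, incubate 5 hr at 37C; pin-transfer compounds in DMSO; add R1881 to 0.5 nM final; incubate 16 hr; add ONE-Glo, wait 30 min at room temperature; read luminescence.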

[10] = qHTS assay to identify small molecule phospholipidosis (PLD) inducers (AID 1259344; active means well fitted curve in the direction sought with a large enough effect; an effect the other way counts as inactive or inconclusive)
Summary of the method: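 Quantitative HTS in HepG2: compound plus LipidTOX Red dye for 24 h, paraformaldehyde fixation with Hoechst 33342, widefield high-content imaging; amiodarone as positive and DMSO as negative control.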

Measured: Potency

Chain of Estrogen receptor (Homo sapiens) (P03372 whole entry, looked up): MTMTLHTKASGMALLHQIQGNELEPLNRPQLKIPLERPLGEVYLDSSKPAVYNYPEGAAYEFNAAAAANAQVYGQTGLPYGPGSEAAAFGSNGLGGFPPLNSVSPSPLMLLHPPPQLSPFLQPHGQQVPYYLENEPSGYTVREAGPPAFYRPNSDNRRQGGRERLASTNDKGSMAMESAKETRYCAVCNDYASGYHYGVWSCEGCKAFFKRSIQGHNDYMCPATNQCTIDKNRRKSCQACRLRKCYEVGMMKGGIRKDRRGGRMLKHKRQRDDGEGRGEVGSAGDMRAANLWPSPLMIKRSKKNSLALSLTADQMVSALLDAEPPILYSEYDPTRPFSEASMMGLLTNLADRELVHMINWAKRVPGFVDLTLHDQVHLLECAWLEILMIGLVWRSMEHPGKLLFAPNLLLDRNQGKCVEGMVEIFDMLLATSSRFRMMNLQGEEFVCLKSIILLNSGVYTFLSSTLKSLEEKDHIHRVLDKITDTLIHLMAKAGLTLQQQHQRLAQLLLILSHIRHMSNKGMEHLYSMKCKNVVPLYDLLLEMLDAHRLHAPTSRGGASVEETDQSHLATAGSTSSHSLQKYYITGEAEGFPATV
Chain of Androgen receptor (Homo sapiens) (P10275 whole entry, looked up): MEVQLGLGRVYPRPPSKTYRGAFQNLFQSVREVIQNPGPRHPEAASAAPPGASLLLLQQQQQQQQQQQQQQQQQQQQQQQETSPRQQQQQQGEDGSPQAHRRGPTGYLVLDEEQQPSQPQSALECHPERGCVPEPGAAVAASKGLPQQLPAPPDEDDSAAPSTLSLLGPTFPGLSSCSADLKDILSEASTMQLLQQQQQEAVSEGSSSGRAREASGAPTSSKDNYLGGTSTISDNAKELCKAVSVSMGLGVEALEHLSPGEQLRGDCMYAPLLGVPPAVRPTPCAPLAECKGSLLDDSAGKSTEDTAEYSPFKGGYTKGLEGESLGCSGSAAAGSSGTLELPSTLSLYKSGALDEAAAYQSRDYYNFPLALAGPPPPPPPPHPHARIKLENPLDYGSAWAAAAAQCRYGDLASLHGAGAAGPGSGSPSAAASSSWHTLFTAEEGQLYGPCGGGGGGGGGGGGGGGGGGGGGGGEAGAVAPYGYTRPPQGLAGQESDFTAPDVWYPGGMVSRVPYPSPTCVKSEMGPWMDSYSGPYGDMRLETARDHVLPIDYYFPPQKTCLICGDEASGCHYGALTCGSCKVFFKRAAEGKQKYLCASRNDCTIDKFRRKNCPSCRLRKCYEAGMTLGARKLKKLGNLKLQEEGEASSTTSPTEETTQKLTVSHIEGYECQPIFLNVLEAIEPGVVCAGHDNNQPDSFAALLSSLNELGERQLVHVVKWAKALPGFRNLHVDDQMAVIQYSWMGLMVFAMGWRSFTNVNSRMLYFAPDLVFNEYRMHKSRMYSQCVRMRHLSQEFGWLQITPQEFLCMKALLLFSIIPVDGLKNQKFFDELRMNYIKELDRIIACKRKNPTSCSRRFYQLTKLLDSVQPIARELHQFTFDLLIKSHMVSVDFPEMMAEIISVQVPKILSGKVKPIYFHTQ

CN(C)CCN1CCOCC1
not listed: [8] | [9] | [10]
inactive: all other assays above

COc1ccc(C#N)cc1
not listed: [9] | [10]
inactive: all other assays above

CCOC(=O)N1CCC(=C2c3ccc(Cl)cc3CCc3cccnc32)CC1
active: [2] 61.1 µM | [5] 61.1 µM | [8] 43.3 µM and 13.3 µM
not listed: [9] | [10]
inactive: all other assays above

CC(C)=CC1CC(C)CCO1 (centres undefined)
not listed: [9] | [10]
inactive: all other assays above

CCCN(CCc1cccs1)[C@H]1CCc2c(O)cccc2C1
inactive: [1] | [4] | [5] | [6] | [7]
active: [9] 26.6 µM

O=C1OC(OC(=O)c2cccnc2Nc2cccc(C(F)(F)F)c2)c2ccccc21 (centres undefined)
inactive: [1] | [9] | [4] | [5] | [6] | [7]

CN1CN(C)CN(C)C1
not listed: [9] | [10]
inactive: all other assays above

CC(NCCC(c1ccccc1)c1ccccc1)c1ccccc1 (centres undefined)
active: [1] 21.1 µM | [9] 21.1 µM | [8] 26.6 µM
inactive: [3] | [7]

CCCC(CC)CCCCCCCN (centres undefined)
not listed: [8] | [9] | [10]
inactive: all other assays above

CCCOc1sc(C(=O)N2CCC(c3cc(CN)ccc3F)CC2)c(C)c1Br
active: [1] 39.7 µM | [9] 39.7 µM | [5] 22.3 µM | [6] 25 µM
inactive: [7]

CCCC(O)C(O)CO (centres undefined)
not listed: [2] | [4] | [10]
inactive: all other assays above

CCCCCCCCCCCCCC[n+]1ccccc1
inactive: [3] | [4] | [7]
active: [1] 24.3 µM | [2] 2.17 µM | [5] 61.1 µM | [6] 61.1 µM | [8] 0.0049 µM

CCN(CC)CCSC(=O)C(c1ccccc1)c1ccccc1
active: [8] 23.7 µM
not listed: [9]
inactive: all other assays above

c1cc(OCC2CO2)cc(OCC2CO2)c1 (centres undefined)
active: [9] 48.2 µM | [5] 21.5 µM | [6] 60.6 µM | [8] 19.2 µM
inactive: [1] | [4] | [7]
